Data taken from PubChem BioAssay (EPA / NIEHS).
Several values for one entry are separate records, joined by “and”; a condition that tells them apart may be missing. Identical values can stand only once. Some compounds were tested as several samples or in several runs, with calls that do not always agree. Activity calls are given as the source filed them. Rule for the calls: active = hit-call score of the fitted dose curve at least 0.9, where 1 is the maximum; inactive = score below 0.9.

Assay: ATG_Oct_MLP_CIS: Attagene CIS-FACTORIAL HepG2 Assay for human Octamer-Binding Transcription Factor (Oct) (AID 2282993)
Conditions: HepG2 Attagene cis-factorial Oct reporter, mRNA; actives raise or lower the signal
Protocol: ATG_CIS is a cell-based, multiplexed-readout assay that uses HepG2, a human liver cell line, with measurements taken at 24 hours after chemical dosing in a 24-well plate.ATG_Oct_MLP_CIS is one of 52 assay component(s) measured or calculated from the ATG_CIS assay. It is designed to make measurements of mRNA induction, a form of inducible reporter, as detected with fluorescence intensity signals by Reverse transcription polymerase chain reaction (RT-PCR) and Capillary electrophoresis technology.Data from the assay component ATG_Oct_MLP_CIS was analyzed into 1 assay endpoint. This assay endpoint, ATG_Oct_MLP_CIS, was analyzed with bidirectional fitting relative to DMSO as the negative control and baseline of activity. Using a type of inducible reporter, measures of mRNA for gain or loss-of-signal activity can be used to understand the reporter gene at the transcription factor-level as they relate to the gene POU2F1. Furthermore, this assay endpoint can be referred to as a primary readout, because this assay has produced multiple assay endpoints where this one serves a reporter gene function. To generalize the intended target to other relatable targets, this assay endpoint is annotated to the dna binding intended target family, where the subfamily is POU domain protein.
Human liver HepG2 cells are transiently transfected with multiple reporter transcription units (MRTUs) in 6-well plates using FuGene 6 reagent (Roche; 3 ml FuGene/1 mg DNA). The MRTU constructs are regulated by a cis-regulating element (promoter). […] A major difference between the CIS and TRANS system is that in CIS activities of endogenous TFs are measured, whereas the TRANS assay evaluates changes in activities of exogenous, chimeric NR-Gal4 proteins. […] At the end of 24 hour incubation, total RNA was isolated using TriZol reagent (Invitrogen). The isolated RNA is then reverse-transcribed using oligo(dT) primer and Mo-MLV reverse transcriptase (Invitrogen) with DNAse I (Ambion) treatment for 30 min. The one-tenth of the produced cDNA was amplified by PCR using Taq DNA polymerase (Invitrogen) and two reporter sequence-specific primers. The PCR products were fluorescently labeled by primer extension with 6-arboxyfluorescein (6-FAM) 5'-labeled reporter sequence-specific primer (2 min at 95 C, 20 s at 68 C and 10 min at 72 C) and these products were digested with 5U of HpaI (New England Biolabs) for 2h at 37 C. The fragments were purified using Qiaquick PCR columns (Qiagen), analyzed on an ABI 3130xL genetic analyzer (Applied Biosystems) with peak positions identified by using a set of X-rhodamine (ROX)-labeled MapMarker1000 molecular weight standards (BioVentures). The raw capillary electrophoresis data was processed using Attagraph software (Attagene).

Row | Structure (SMILES) | AC50 | outcome
1 | C[C@]12C=CC3=C4CCC(=O)C=C4CC[C@H]3[C@@H]1CC[C@@H]2O | 71.1 µM (active) and 13.9 µM (active) and 9.62 µM (active) | inactive
2 | CC(C)N(Cc1ccccc1)C(=O)C(C)(C)C | – | inactive
3 | N#CC(Br)Br | – | inactive
4 | CC(O)CCO (stereo not given) | – | inactive
5 | O=C(Oc1ccc(Br)cc1)N1CCN2CCC1CC2 | – | inactive
6 | CN(C)[C@@H]1C(=O)C(C(N)=O)=C(O)[C@@]2(O)C(=O)C3=C(O)c4c(O)cccc4[C@@](C)(O)[C@H]3C[C@@H]12 | – | inactive
7 | CCCCC(CC)COC(=O)c1ccc(C(=O)OCC(CC)CCCC)c(C(=O)OCC(CC)CCCC)c1 (stereo not given) | – | inactive
8 | ClCCOCCCl | – | inactive
9 | CN(C)C(=O)Nc1ccc(Cl)cc1 | – | inactive
10 | C1=Cc2cccc3cccc1c23 | – | inactive
11 | O=P(OCCCl)(OCCCl)OCCCl | – | inactive
12 | O=[N+]([O-])C(Br)(CO)CO | 156 µM (active) | –
13 | Oc1ccccc1Cl | – | inactive
14 | CC(C)(C)OOC(C)(C)CCC(C)(C)OOC(C)(C)C | – | inactive
15 | [O-][Cl+]O | – | inactive
16 | Cc1ccc(N)cc1 | – | inactive
17 | Nc1ccc(Oc2ccc(N)cc2)cc1 | – | inactive
18 | [As]#[In] | – | inactive
19 | CNC(=O)Oc1cccc2c1OC(C)(C)C2 | – | inactive
20 | COc1cc(C=O)cc2c1[C@H](COC(N)=O)[C@]1(OC(C)=O)ON2C[C@H]2[C@@H]1N2C(C)=O | 0.179 µM (active) | –

Row | Structure (SMILES) | AC50 | outcome
21 | CO[C@@H]1[C@H](OC(=O)NC(=O)CCl)CC[C@]2(CO2)[C@H]1[C@@]1(C)O[C@@H]1CC=C(C)C | 40.5 µM (active) | –
22 | c1ccc2c(c1)oc1ccccc12 | – | inactive
23 | N#CC(Br)(Br)C(N)=O | – | inactive
24 | Oc1ccc2ccc3cccc4ccc1c2c34 | – | inactive
25 | Nc1ccc(N=Nc2ccccc2)cc1 | 36.2 µM (active) | –
26 | Clc1ccccc1Cl | – | inactive
27 | Nc1ccc([N+](=O)[O-])cc1 | – | inactive
28 | CCCCCOC(=O)c1ccccc1C(=O)OCCCCC | 161 µM (active) | –
29 | CCC12COCN1COC2 | – | inactive
30 | COP(=S)(OC)SCN1C(=O)c2ccccc2C1=O | – | inactive
31 | CCCCCCCCCCCCCN1CC(C)OC(C)C1 (stereo not given) | – | inactive
32 | CC(C)COC(=O)c1ccccc1C(=O)OCC(C)C | 83 µM (active) | –
33 | CCCSC(=O)N(CCC)CCC | – | inactive
34 | OCCCBr | – | inactive
35 | Cc1ccc(N)c(N)c1 | 42.3 µM (active) | –
36 | CCCCOC(=O)c1ccccc1C(=O)OCc1ccccc1 | – | inactive
37 | Brc1ccc(Oc2ccccc2)cc1 | 177 µM (active) | –
38 | O=C(Nc1ccccc1)c1ccccc1I | – | inactive
39 | Nc1ccc(Cc2ccc(N)cc2)cc1 | – | inactive
